Activity calls are given as the source filed them.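 The calls were made as follows: active = normalized viability below 100% at a tested concentration; inactive = the rest.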
Assay: ovarian cancer cell viability with rucaparib, profiling panel, oncology-focused library, rucaparib conditional (AID 1508598)
Settings: patient-derived ovarian cancer cells, CellTiter-Glo viability, 144 h, active compounds read low
[1] = at 0.000305 µM, OCI-C5x cells, with rucaparib 10 µM, 100% = cells with rucaparib alone
[2] = at 0.000305 µM, OCI-C5x cells, without rucaparib
[3] = at 0.000305 µM, OCI-P5x cells, with rucaparib 20 µM, 100% = cells with rucaparib alone
[4] = at 0.000305 µM, OCI-P5x cells, without rucaparib
[5] = at 0.00122 µM, OCI-C5x cells, with rucaparib 10 µM, 100% = cells with rucaparib alone
[6] = at 0.00122 µM, OCI-C5x cells, without rucaparib
[7] = at 0.00122 µM, OCI-P5x cells, with rucaparib 20 µM, 100% = cells with rucaparib alone
[8] = at 0.00122 µM, OCI-P5x cells, without rucaparib
[9] = at 0.00488 µM, OCI-C5x cells, with rucaparib 10 µM, 100% = cells with rucaparib alone
[10] = at 0.00488 µM, OCI-C5x cells, without rucaparib
[11] = at 0.00488 µM, OCI-P5x cells, with rucaparib 20 µM, 100% = cells with rucaparib alone
[12] = at 0.00488 µM, OCI-P5x cells, without rucaparib
[13] = at 0.0195 µM, OCI-C5x cells, with rucaparib 10 µM, 100% = cells with rucaparib alone
[14] = at 0.0195 µM, OCI-C5x cells, without rucaparib
[15] = at 0.0195 µM, OCI-P5x cells, with rucaparib 20 µM, 100% = cells with rucaparib alone
[16] = at 0.0195 µM, OCI-P5x cells, without rucaparib
[17] = at 0.0781 µM, OCI-C5x cells, with rucaparib 10 µM, 100% = cells with rucaparib alone
[18] = at 0.0781 µM, OCI-C5x cells, without rucaparib
[19] = at 0.0781 µM, OCI-P5x cells, with rucaparib 20 µM, 100% = cells with rucaparib alone
[20] = at 0.0781 µM, OCI-P5x cells, without rucaparib
[21] = at 0.313 µM, OCI-C5x cells, with rucaparib 10 µM, 100% = cells with rucaparib alone
[22] = at 0.313 µM, OCI-C5x cells, without rucaparib
[23] = at 0.313 µM, OCI-P5x cells, with rucaparib 20 µM, 100% = cells with rucaparib alone
[24] = at 0.313 µM, OCI-P5x cells, without rucaparib
[25] = at 1.25 µM, OCI-C5x cells, with rucaparib 10 µM, 100% = cells with rucaparib alone
[26] = at 1.25 µM, OCI-C5x cells, without rucaparib
[27] = at 1.25 µM, OCI-P5x cells, with rucaparib 20 µM, 100% = cells with rucaparib alone
[28] = at 1.25 µM, OCI-P5x cells, without rucaparib
[29] = at 5 µM, OCI-C5x cells, with rucaparib 10 µM, 100% = cells with rucaparib alone
[30] = at 5 µM, OCI-C5x cells, without rucaparib
[31] = at 5 µM, OCI-P5x cells, with rucaparib 20 µM, 100% = cells with rucaparib alone
[32] = at 5 µM, OCI-P5x cells, without rucaparib

Measured: viability

CC(=O)OCC(=O)[C@]1(O)[C@H](C)C[C@H]2[C@@H]3CCC4=CC(=O)C=C[C@]4(C)[C@]3(F)[C@H](O)C[C@@]21C
active: [16] 99.6% | [20] 98.1% | [24] 94.5% | [27] 97.6% | [28] 94.3% | [31] 88.4% | [32] 84.6%
inactive: [1] 119% | [2] 119% | [3] 107% | [4] 108% | [5] 121% | [6] 125% | [7] 105% | [8] 106% | [9] 131% | [10] 122% | [11] 110% | [12] 105% | [13] 124% | [14] 123% | [15] 109% | [17] 118% | [18] 112% | [19] 104% | [21] 113% | [22] 113% | [23] 100% | [25] 122% | [26] 123% | [29] 115% | [30] 110%

Cc1cc(NC(=O)c2cccc(NC(=O)/C=C/CN(C)C)c2)ccc1Nc1nccc(-c2cccnc2)n1
inactive: [1] 118% | [2] 133% | [3] 111% | [4] 110% | [5] 116% | [6] 132% | [7] 108% | [8] 113% | [9] 140% | [10] 160% | [11] 108% | [12] 107% | [13] 146% | [14] 172% | [15] 104% | [16] 106% | [17] 180% | [18] 183% | [19] 111% | [20] 109% | [21] 172% | [22] 199% | [23] 116% | [24] 112% | [25] 163% | [26] 186% | [27] 103% | [28] 116% | [29] 159% | [30] 194% | [32] 108%
active: [31] 83.9%

COC1=C2C[C@H](C)C[C@@H](OC)[C@H](O)[C@H](C)/C=C(\C)[C@H](OC(N)=O)[C@@H](OC)/C=C/C=C(\C)C(=O)NC(=CC1=O)C2=O
inactive: [3] 108% | [4] 102% | [5] 107% | [6] 106% | [8] 103% | [9] 114% | [10] 109%
active: [1] 97.2% | [2] 99.7% | [7] 93.1% | [11] 14.8% | [12] 14.2% | [13] 29.6% | [14] 12.1% | [15] 5.75% | [16] 4.97% | [17] 16.4% | [18] 9.53% | [19] 5.79% | [20] 4.23% | [21] 11.1% | [22] 7.02% | [23] 5.27% | [24] 4.3% | [25] 9.96% | [26] 7.13% | [27] 5.24% | [28] 3.95% | [29] 6.19% | [30] 5.94% | [31] 4.11% | [32] 3.72%

Source: PubChem BioAssay
